Test results reported in PubChem BioAssay AID1159580 (chemical genetic matrix, 2015).
Out of some 5,500 compounds screened, about 2,000 (36%) were called active. About 18% were inconclusive and are not listed. Cut-off read from the data, not from the text of the source: active = normalized growth mostly below about 0.91 (no sharp cut-off); inconclusive = no clear call, values can overlap the other calls; inactive = mostly above about 0.92. This is one part of the list.

Assay: chemical genetic growth profiling, strain panel (AID 1159580);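 note: tested at 20 µM; growth read once vehicle control cultures reached saturation at 30 °C; 1 = growth at the plate median or of vehicle wells; lower values mean less growth of the strain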
Conditions: growth OD

Measured: normalized growth

COc1cc(C/C=C/c2ccccc2)c(OC)cc1O
active: S. cerevisiae deletion strains, locus YLR371W, strain rom2, hits give low values 0.849 | S. cerevisiae deletion strains, locus YNL071W, strain lat1, hits give low values 0.866 | S. cerevisiae deletion strains, locus YNL250W, strain rad50, hits give low values 0.898 | S. cerevisiae deletion strains, locus YPL106C, strain sse1, hits give low values 0.847 | S. cerevisiae deletion strains, locus YPR141C, strain kar3, hits give low values 0.914
inactive: S. cerevisiae deletion strains, locus YJR066W, strain TOR1, hits give low values 0.989 | S. cerevisiae deletion strains, locus YJR075W, strain HOC1, hits give low values 0.935 | S. cerevisiae deletion strains, locus YKL009W, strain mrt4, hits give low values 1.01 | S. cerevisiae deletion strains, locus YKL068W, hits give low values 0.954 | S. cerevisiae deletion strains, locus YKL085W, strain MDH1 (second series), hits give low values 0.965 | S. cerevisiae deletion strains, locus YKL085W, strain MDH1, hits give low values 0.965 | S. cerevisiae deletion strains, locus YKL160W, strain elf1, hits give low values 0.95 | S. cerevisiae deletion strains, locus YKR001C, strain vps1, hits give low values 0.969 | S. cerevisiae deletion strains, locus YKR026C, strain gcn3, hits give low values 0.956 | S. cerevisiae deletion strains, locus YKR091W, strain srl3, hits give low values 0.954 | S. cerevisiae deletion strains, locus YLL001W, strain dnm1, hits give low values 0.926 | S. cerevisiae deletion strains, locus YLL026W, hits give low values 0.962 | S. cerevisiae deletion strains, locus YLL041C, strain sdh2, hits give low values 0.949 | S. cerevisiae deletion strains, locus YLR027C, strain aat2, hits give low values 0.942 | S. cerevisiae deletion strains, locus YLR039C, strain RIC1, hits give low values 0.91 | S. cerevisiae deletion strains, locus YLR058C, strain SHM2, hits give low values 0.987 | S. cerevisiae deletion strains, locus YLR102C, strain apc9, hits give low values 0.964 | S. cerevisiae deletion strains, locus YLR113W, strain HOG1, hits give low values 1.01 | S. cerevisiae deletion strains, locus YLR221C, strain rsa3, hits give low values 1 | S. cerevisiae deletion strains, locus YLR258W, strain gsy2, hits give low values 0.943 | S. cerevisiae deletion strains, locus YLR262C, strain YPT6 (second series), hits give low values 0.95 | S. cerevisiae deletion strains, locus YLR262C, strain YPT6, hits give low values 0.967 | S. cerevisiae deletion strains, locus YLR268W, strain sec22, hits give low values 1 | S. cerevisiae deletion strains, locus YLR320W, strain mms22, hits give low values 0.982 | S. cerevisiae deletion strains, locus YLR330W, strain CHS5, hits give low values 0.964 | S. cerevisiae deletion strains, locus YLR342W, strain FKS1 (second series), hits give low values 1.05 | S. cerevisiae deletion strains, locus YLR342W, strain FKS1, hits give low values 0.949 | S. cerevisiae deletion strains, locus YLR357W, strain rsc2, hits give low values 0.883 | S. cerevisiae deletion strains, locus YLR370C, strain arc18, hits give low values 0.965 | S. cerevisiae deletion strains, locus YLR384C, strain iki3, hits give low values 0.98 | S. cerevisiae deletion strains, locus YLR418C, strain cdc73, hits give low values 0.883 | S. cerevisiae deletion strains, locus YML016C, strain PPZ1, hits give low values 0.963 | S. cerevisiae deletion strains, locus YML032C, strain rad52, hits give low values 1.02 | S. cerevisiae deletion strains, locus YML120C, strain ndi1, hits give low values 0.922 | S. cerevisiae deletion strains, locus YML124C, strain tub3, hits give low values 0.941 | S. cerevisiae deletion strains, locus YMR058W, strain fet3, hits give low values 0.923 | S. cerevisiae deletion strains, locus YMR078C, strain ctf18, hits give low values 0.956 | S. cerevisiae deletion strains, locus YMR125W, strain sto1, hits give low values 0.898 | S. cerevisiae deletion strains, locus YMR129W, hits give low values 0.96 | S. cerevisiae deletion strains, locus YMR205C, strain PFK2, hits give low values 0.914 | S. cerevisiae deletion strains, locus YMR223W, strain ubp8, hits give low values 0.983 | S. cerevisiae deletion strains, locus YMR231W, strain pep5, hits give low values 0.978 | S. cerevisiae deletion strains, locus YMR307W, strain GAS1, hits give low values 1.04 | S. cerevisiae deletion strains, locus YNL067W, strain RPL9B, hits give low values 0.966 | S. cerevisiae deletion strains, locus YNL128W, strain TEP1, hits give low values 0.944 | S. cerevisiae deletion strains, locus YNL183C, strain NPR1, hits give low values 1 | S. cerevisiae deletion strains, locus YNL209W, strain ssb2, hits give low values 0.97 | S. cerevisiae deletion strains, locus YNL233W, strain BNI4, hits give low values 0.945 | S. cerevisiae deletion strains, locus YNL248C, strain rpa49, hits give low values 0.95 | S. cerevisiae deletion strains, locus YNL271C, strain bni1, hits give low values 0.926 | S. cerevisiae deletion strains, locus YNL298W, strain CLA4, hits give low values 0.986 | S. cerevisiae deletion strains, locus YNL307C, strain MCK1, hits give low values 0.955 | S. cerevisiae deletion strains, locus YNL322C, strain KRE1 (second series), hits give low values 0.969 | S. cerevisiae deletion strains, locus YNL322C, strain KRE1, hits give low values 0.962 | S. cerevisiae deletion strains, locus YNR049C, strain mso1, hits give low values 0.962 | S. cerevisiae deletion strains, locus YNR052C, strain pop2, hits give low values 0.969 | S. cerevisiae deletion strains, locus YOL006C, strain TOP1, hits give low values 1.23 | S. cerevisiae deletion strains, locus YOL012C, strain htz1 0.65 | S. cerevisiae deletion strains, locus YOL147C, strain pex11, hits give low values 0.963 | S. cerevisiae deletion strains, locus YOR001W, strain rrp6, hits give low values 0.982 | S. cerevisiae deletion strains, locus YOR061W, strain CKA2, hits give low values 0.965 | S. cerevisiae deletion strains, locus YOR069W, strain VPS5, hits give low values 0.955 | S. cerevisiae deletion strains, locus YOR070C, strain gyp1, hits give low values 0.981 | S. cerevisiae deletion strains, locus YOR080W, strain dia2, hits give low values 0.959 | S. cerevisiae deletion strains, locus YOR083W, strain WHI5, hits give low values 0.934 | S. cerevisiae deletion strains, locus YOR106W, strain vam3, hits give low values 0.882 | S. cerevisiae deletion strains, locus YOR136W, strain idh2, hits give low values 0.963 | S. cerevisiae deletion strains, locus YOR144C, strain elg1, hits give low values 0.971 | S. cerevisiae deletion strains, locus YOR184W, strain ser1, hits give low values 1.08 | S. cerevisiae deletion strains, locus YOR231W, strain MKK1, hits give low values 1.07 | S. cerevisiae deletion strains, locus YOR265W, strain rbl2, hits give low values 0.955 | S. cerevisiae deletion strains, locus YOR270C, strain vph1, hits give low values 0.924 | S. cerevisiae deletion strains, locus YOR290C, strain snf2, hits give low values 0.902 | S. cerevisiae deletion strains, locus YOR316C, strain cot1, hits give low values 0.95 | S. cerevisiae deletion strains, locus YPL051W, strain arl3, hits give low values 0.937 | S. cerevisiae deletion strains, locus YPL055C, strain LGE1, hits give low values 1.01 | S. cerevisiae deletion strains, locus YPL078C, strain atp4, hits give low values 0.916 | S. cerevisiae deletion strains, locus YPL240C, strain hsp82, hits give low values 0.963 | S. cerevisiae deletion strains, locus YPL256C, strain CLN2, hits give low values 1.03 | S. cerevisiae deletion strains, locus YPR119W, strain clb2, hits give low values 0.946 | S. cerevisiae deletion strains, locus YPR163C, strain tif3, hits give low values 0.98 | S. cerevisiae deletion strains, locus YPR167C, strain met16, hits give low values 0.959 | S. cerevisiae deletion strains, strain wtn01, hits give low values 1.02 | S. cerevisiae strains, strain wild type, hits give low values 0.98
